Results filed as inconclusive are left out. The source made the active and inactive calls.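 How the source made its calls, unless noted: active means viability at or below 27.92% in each of two runs, the all-compound median minus 4 SD; inconclusive means no clear call, values can overlap the other calls; inactive means the rest.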
Tests used:
[1] = reducers of endogenous Her2 protein level, primary screen, SKBR3 breast tumor cells, AlphaScreen, ATP viability (AID 461;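 active means Her2 level under about 52% in both replicate screens, with viability over 70% of control, limit read from the data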;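 on Her2 level: lower value means less Her2 protein in the cells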;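 on viability: percent of carrier control wells set as 100% viability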); details: 18-24 h, measured here: SKBR3 viability, ATP luminescence, at 10 µM
[2] = target: Receptor tyrosine-protein kinase erbB-2 (Homo sapiens) (UniProt P04626); assay: as above; details: 18-24 h, at 10 µM, stronger effect = lower value
Receptor tyrosine-protein kinase erbB-2 (Homo sapiens), sequence (P04626 whole entry, looked up): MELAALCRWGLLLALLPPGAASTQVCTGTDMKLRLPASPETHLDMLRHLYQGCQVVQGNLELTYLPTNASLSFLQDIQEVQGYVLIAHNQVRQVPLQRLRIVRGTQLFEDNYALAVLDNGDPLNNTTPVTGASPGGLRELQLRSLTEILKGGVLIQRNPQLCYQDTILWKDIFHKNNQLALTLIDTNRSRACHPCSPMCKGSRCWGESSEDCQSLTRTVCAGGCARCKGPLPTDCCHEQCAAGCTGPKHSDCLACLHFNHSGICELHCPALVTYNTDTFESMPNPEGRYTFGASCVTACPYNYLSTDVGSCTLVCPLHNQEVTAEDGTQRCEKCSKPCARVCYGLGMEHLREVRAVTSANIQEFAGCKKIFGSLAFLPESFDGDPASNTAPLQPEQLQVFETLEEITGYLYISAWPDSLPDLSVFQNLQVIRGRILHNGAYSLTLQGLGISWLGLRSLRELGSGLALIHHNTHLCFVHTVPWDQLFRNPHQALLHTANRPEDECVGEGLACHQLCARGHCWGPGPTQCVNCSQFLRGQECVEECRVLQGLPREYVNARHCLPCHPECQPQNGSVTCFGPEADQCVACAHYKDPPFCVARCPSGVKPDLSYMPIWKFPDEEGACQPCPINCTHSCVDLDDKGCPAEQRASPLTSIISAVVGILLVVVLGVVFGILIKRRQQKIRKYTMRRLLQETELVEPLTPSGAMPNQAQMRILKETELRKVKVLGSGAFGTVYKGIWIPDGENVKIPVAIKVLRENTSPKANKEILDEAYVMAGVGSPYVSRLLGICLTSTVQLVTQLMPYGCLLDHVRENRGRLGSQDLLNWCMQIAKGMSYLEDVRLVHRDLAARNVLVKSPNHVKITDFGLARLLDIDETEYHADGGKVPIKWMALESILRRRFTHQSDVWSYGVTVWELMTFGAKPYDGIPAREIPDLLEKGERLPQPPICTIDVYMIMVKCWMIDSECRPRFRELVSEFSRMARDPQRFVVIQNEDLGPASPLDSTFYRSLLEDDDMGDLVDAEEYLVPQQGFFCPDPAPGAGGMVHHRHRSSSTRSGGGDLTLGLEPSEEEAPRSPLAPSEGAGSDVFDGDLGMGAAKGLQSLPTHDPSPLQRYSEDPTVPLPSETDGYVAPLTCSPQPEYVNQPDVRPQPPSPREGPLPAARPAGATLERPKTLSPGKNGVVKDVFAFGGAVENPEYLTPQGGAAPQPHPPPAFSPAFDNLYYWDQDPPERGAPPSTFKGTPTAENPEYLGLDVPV

[3] = SK-BR-3 cell growth inhibitors, pilot screen, 24 h, human (AID 572;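 active means viability at or below 10% of carrier control in both of two separate runs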;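 further: compound exposure lasted between 18 and 24 h rather than exactly 24 h; 100% = carrier-treated control wells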); details: SK-BR-3 viability, CellTiter-Glo luminescence, at 10 µM, stronger effect = lower value
[4] = HUVEC growth inhibition – cell-based, human, primary screen (AID 575;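 active means viability at or below 30% in both replicate assays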;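 further: 100% = median of untreated cell wells with 0.1% DMSO on each plate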); details: HUVEC proliferation, CellTiter-Glo luminescence, 72 h; at 10 µM; stronger effect = lower value
[5] = growth inhibitors of H69AR lung tumor, primary screen, human, duplicate replicates (AID 580;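 active means viability at or under a set limit in both replicates, limit being median viability minus 3 SD, cut at about 48% in these data, passing the limit was not always enough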;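 further: 100% = mean luminescence of untreated wells and 0% = no signal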); details: H69AR lung tumor cells viability, ATP luminescence, 72 h; at 10 µM; stronger effect = lower value
[6] = reversal of MRP1-mediated doxorubicin resistance, pilot screen, H69AR cells, doxorubicin co-treatment (AID 601;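 active means viability loss from added drug above about 55%, and viability with drug at most 40%, in both replicates, limit read from the data, passing the limit was not always enough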); details: CellTiter-Glo, 72 h, at 10 µM; for differential viability (reversal): stronger effect = higher value
[7] = 384-well plate pilot, post-Golgi transport modulator project, inhibition of yeast transport mutant growth (AID 636; in the data active means inhibition above about 31%); details: absorbance 615 nm, about 18 h, stronger effect = higher value
[8] = growth suppression of yeast trafficking mutant, preliminary HTS, modulators of trafficking downstream of Golgi apparatus project, 1536-format plate, OD 615 nm (AID 637; in the data active means inhibition above about 30%); details: yeast transport mutant growth, absorbance 615 nm, 18 h; stronger effect = higher value
[9] = OD615 S. cerevisiae growth inhibition, permissive medium, pilot counter-assay, permissive growth control for S. cerevisiae lifespan shortening project (AID 705;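 active means growth inhibition above 25% in both replicates, a cutoff set 3 SD above the mean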); details: OD615, 24 h, at 10 µM, stronger effect = higher value
[10] = Restrictive medium S. cerevisiae growth inhibition, OD615, pilot screen of yeast lifespan reduction project, restrictive growth control (AID 706;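 active means growth inhibition above a set limit, 3 SD over mean compound inhibition, in both replicates, cut at about 43% in these data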;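 further: modified DeaD lifespan yeast strain shifted to restrictive glucose medium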); details: OD615, 48 h, at 10 µM, stronger effect = higher value
[11] = viability gain of MRP-1-high H69AR cells under doxorubicin, pilot screen, MRP-1 activator project, CellTiter-Glo, duplicate (AID 807;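 active means viability increase at or above a cutoff of the median across tested compounds plus 3 SD, cut at about 8.5% in these data, passing the limit was not always enough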;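 further: compound pretreatment 18-22 h then 72 h combined with doxorubicin; 0% = doxorubicin alone and 100% = vehicle without doxorubicin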); details: H69AR viability with doxorubicin, CellTiter-Glo luminescence; at 10 µM; stronger effect = higher value
[12] = growth suppression of beta-catenin knockout HCT116, pilot screen, human colon tumor cells (AID 823;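 active means cell viability at or below a set limit in both duplicate runs, the limit being the all-compound median minus 4 SD, cut at about 23% in these data, passing the limit was not always enough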;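 further: 0% = wells killed by 20 µM Hyamine and 100% = untreated DMSO cell wells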); details: CellTiter-Glo, 60 h, at 10 µM, stronger effect = lower value
[13] = growth suppression of PTEN-deleted HCT116, pilot screen, cell-based, HCT116 clonal line, CellTiter-Glo (AID 824); details: 60 h, at 10 µM, stronger effect = lower value;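 further: 0% = 20 µM Hyamine control and 100% = vehicle cell control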
[14] = inhibitors of the yeast RAM network, pilot screen, dse1pr::URA3 reporter, 5-FOA selection (AID 869;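 active means inhibition over a set limit, the all-compound mean plus 3 SD, in both replicate runs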;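 further: 0% = DMSO wells with no growth and 100% = 10 µM 1-NA-PP1 with full growth; RAM network block rescues cells from 5-FOA so hits raise OD615 growth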); details: S. cerevisiae dse1pr::URA3 5-FOA growth, OD615, 2 d; at 10 µM; stronger effect = higher value; strain carries analog-sensitive mutant Cbk1 kinase
[15] = RAM signaling pathway blockade in yeast – S. cerevisiae, Pdr1DBD-CYC8 efflux-inhibited sensitized strain, primary screen (AID 1298;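 active means RAM network inhibition above 8.4% in each of two replicates, 3 SD over the compound average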;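 further: 0% = DMSO untreated cells without growth and 100% = 10 µM 1-NA-PP1 full growth; higher means more yeast growth rescued from 5-FOA killing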); details: S. cerevisiae cbk1-as DSE1-URA3 strain, 5-FOA growth OD615, 2 d; at 50 µM; stronger effect = higher value
[16] = H69AR cells + 2 uM doxorubicin, measured here: viability with 2 uM doxorubicin, stronger effect = lower value
[17] = H69AR cells, compound alone cytotoxicity

SMILES	viability [1] [%]	Her2 level [2]	viability [3]	viability [4]	viability [5]	differential viability (reversal) ([6]; H69AR cells + 2 uM doxorubicin)	viability [6, 16] [%]	viability [6, 17] [%]	inhibition [7]	inhibition [8]	growth inhibition [9]	growth inhibition [10]	viability increase [11]	viability [12]	viability [13]	inhibition [14]	RAM network inhibition [15]
COC(=O)c1ccc(NC(=O)CN2CCCC2)cc1	107	97.5% (inactive)	107% (inactive)	104% (inactive)	99.9% (inactive)	0.64% (inactive)	99.2	99.9	-2% (inactive)	-1.13% (inactive)	-4.15% (inactive)	-3.12% (inactive)	-0.69% (inactive)	98% (inactive)	102% (inactive)	0.115% (inactive)	0.47% (inactive)
CCCOc1ccc(C2C(C(=O)OC)=CN(CCOC)C=C2C(=O)OC)cc1	89	92% (inactive)	89% (inactive)	96.4% (inactive)	90.4% (inactive)	-2.27% (inactive)	92.7	90.4	-3.12% (inactive)	3.11% (inactive)	-11.5% (inactive)	12.8% (inactive)	-2.37% (inactive)	81.5% (inactive)	84.4% (inactive)	2.16% (inactive)	5.46% (inactive)
CC(CCC(=O)Nc1nncs1)C(=O)O (stereo not given)	124	110% (inactive)	124% (inactive)	101% (inactive)	85.9% (inactive)	-0.74% (inactive)	86.6	85.9	-3.2% (inactive)	8.33% (inactive)	-8.12% (inactive)	-5.29% (inactive)	0.04% (inactive)	108% (inactive)	95.9% (inactive)	0.135% (inactive)	-0.05% (inactive)
CCOc1ccc(N(CC(=O)NC2CCCCC2)S(=O)(=O)c2c(C)noc2C)cc1	79.5	86.5% (inactive)	79.5% (inactive)	87.3% (inactive)	74.3% (inactive)	-11.3% (inactive)	85.6	74.3	-2.31% (inactive)	-12.8% (inactive)	-6.46% (inactive)	0.415% (inactive)	-1.54% (inactive)	95.5% (inactive)	89% (inactive)	3.15% (inactive)	1.06% (inactive)
COCCn1c(=N)c(C(=O)NCCc2ccccc2)cc2c(=O)n3cccc(C)c3nc21	63.5	69% (inactive)	63.5% (inactive)	86.6% (inactive)	92.5% (inactive)	15.7% (inactive)	76.8	92.5	-0.38% (inactive)	-8.83% (inactive)	1.32% (inactive)	-10.6% (inactive)	-4.45% (inactive)	66.8% (inactive)	68.5% (inactive)	0.64% (inactive)	0.2% (inactive)
CCOC(=O)c1[nH]c(C)c(C(=O)NC)c1C	92	112% (inactive)	92% (inactive)	89.7% (inactive)	98.8% (inactive)	13.8% (inactive)	85	98.8	-0.26% (inactive)	-1.17% (inactive)	-4.37% (inactive)	-10.2% (inactive)	-0.95% (inactive)	109% (inactive)	90.8% (inactive)	1.32% (inactive)	-1.66% (inactive)
CCCCN(CCCC)CCn1cnc2c([nH]c3ccc(OC)cc32)c1=O	76	90.5% (inactive)	76% (inactive)	121% (inactive)	80.2% (inactive)	-12.8% (inactive)	92.9	80.2	-1.67% (inactive)	2.17% (inactive)	-6.29% (inactive)	3.9% (inactive)	-3.78% (inactive)	82.8% (inactive)	86.2% (inactive)	0.545% (inactive)	2.03% (inactive)
CCOc1ccc(NC(=O)CSc2nnc(COc3c(C)cccc3C)o2)cc1	95	102% (inactive)	95% (inactive)	86.7% (inactive)	80.6% (inactive)	-5.7% (inactive)	86.3	80.6	-4.93% (inactive)	-2.83% (inactive)	-9.38% (inactive)	-14.3% (inactive)	-1.9% (inactive)	98.9% (inactive)	98.3% (inactive)	3.71% (inactive)	8.74% (inactive)
CC(=O)OC1c2ccccc2C(=O)N1Cc1ccccc1Cl (stereo not given)	93.5	92.5% (inactive)	93.5% (inactive)	91.3% (inactive)	88.5% (inactive)	-2.26% (inactive)	90.8	88.5	-5.87% (inactive)	-4.83% (inactive)	-1.57% (inactive)	5.51% (inactive)	-3.19% (inactive)	74.6% (inactive)	91.5% (inactive)	0.06% (inactive)	5.73% (inactive)
O=C(NCCc1c[nH]c2ccccc12)c1cnc2n(c1=O)CCS2	92	83% (inactive)	92% (inactive)	81.8% (inactive)	82% (inactive)	-5.14% (inactive)	87.1	82	-3.07% (inactive)	1.8% (inactive)	-5.46% (inactive)	2.1% (inactive)	-3.94% (inactive)	96.6% (inactive)	95.7% (inactive)	0.62% (inactive)	6.77% (inactive)
